38 compounds from PubChem BioAssay (Tox21) can be followed below.

Unmarked numbers belong to inactive results. Inconclusive results are not listed. Calls of active or inactive are those of the source. Unless noted, calls come from the whole dose curve; as a rule, active = well fitted cell-killing curve with a large enough effect in the repeat runs; inconclusive = weak or mixed curves; inactive = flat fitted curve, though single readings scatter.
% is set by controls: 0 for no effect and ±100 for the full control effect.

The first assay in a line: qHTS assay to identify small molecule agonists of the estrogen related receptor (ERR) signaling pathway from Tox21 library (AID 1224849; calls by dose curve; note: nearly all actives have a fitted effect of over 15% in size). The settings on record: ERR reporter cell line, ONE-Glo luciferase, 18 h; at 42.5 µM (top of the series). The method in brief: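 Agonist signal is luciferase luminescence from an ERR reporter cell line treated 18 h at 37 C with DMSO-dissolved compounds, read 30 min after ONE-Glo addition at room temperature.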
For orientation: qHTS replaces the single test concentration by a dilution series.
With `Cc1nc(-c2ccc(Cl)cc2)oc1COC(C)(C)C(=O)O`, the activity change, positive = activation is 0.637%.
`O=C(O)c1cc(=O)c2ccccc2o1`: the activity change, positive = activation was -3.87%.
On to `Cc1cccc(C(=O)O)c1O`, for which the activity change, positive = activation is 0.112%.
Consider `Cc1cccc(C)c1NC(=O)c1ccc(N)cc1`, for which the activity change, positive = activation was 5.09%.
Consider `Cc1c(N)cccc1C(F)(F)F`, for which the activity change, positive = activation was 6.86%.
On to `CC(C)(c1cc(Br)c(OCC(Br)CBr)c(Br)c1)c1cc(Br)c(OCC(Br)CBr)c(Br)c1` (stereo not given), for which the activity change, positive = activation is 2.35%.
As for `Cc1ccc(C(C)C)cc2c(C)ccc1-2`, the activity change, positive = activation was -2.57%.
Regarding `Cc1c(F)c(N2CCNC(C)C2)cc2c1c(=O)c(C(=O)O)cn2C1CC1` (stereo not given), the activity change, positive = activation is 9.53%.
In the case of `CCOc1ccc2ccccc2c1C(=O)N[C@@H]1C(=O)N2[C@@H]1SC(C)(C)[C@@H]2C(=O)O`, the activity change, positive = activation was -0.57%.
As to `Cc1c(C)c2c(c(C)c1OC(=O)c1cccnc1)CC[C@@](C)(CCC[C@H](C)CCC[C@H](C)CCCC(C)C)O2`, the activity change, positive = activation is 3.86%.

The assay is the same for the next values; noted with them: ERR reporter cell line, ONE-Glo luciferase, 18 h; at 92.4 µM (top of the series).
Take `O=C(O)c1cccc(C(F)(F)F)c1`: the activity change, positive = activation was -2.71%.
As for `O=C(O)CCN(C1(C(=O)NO)CCCC1)S(=O)(=O)c1ccc(Oc2ccc(F)cc2)cc1`, the activity change, positive = activation was 4.9%.
Same read-out and setting: with `OCC(F)(F)F` the figure was -0.31%.
With `C=CC(C)(CCC=C(C)C)OC=O` (stereo not given), the activity change, positive = activation was 1.64%.
In the case of `OC[C@@H](O)[C@@H](O)CO`, the activity change, positive = activation is 4.53%.
On the same count and under the same terms, with `CCC(COC(=O)CCS)(COC(=O)CCS)COC(=O)CCS` the figure was 4.52%; with `CCCCCCOC(=O)C(C)CC` (stereo not given), 0.0288%; with `C1CCC(SSC2CCCCC2)CC1`, 5.57%.
The same measure, in the same setting: with `CC(=O)c1ccc(C(C)=O)cc1` the figure was -2.27%; with `Clc1sc(Cl)c(Cl)c1Cl`, 4.94%.
On the same count and under the same terms, with `Cc1cc(-c2ccc(N=Nc3cc(S(=O)(=O)O)c4ccccc4c3N)c(C)c2)ccc1N=Nc1cc(S(=O)(=O)O)c2ccccc2c1N` the figure was -50.3%; with `CCCCCc1ccc(Cl)cc1`, -14.2%.
With `Cc1ccc(C)cc1`, the activity change, positive = activation is 0.373%.
Turning to `Cc1ccc(-c2ccccc2)cc1`, the activity change, positive = activation is -3.62%.
On the same count and under the same terms, with `COc1cc(/C=C/c2ccccc2)oc(=O)c1` the figure was 36.4% (active); with `CC(C)(C)C1CCC(=O)CC1`, -0.544%; with `S=c1nccc[nH]1`, -6.52%.
Still for that read-out and setting: with `CCC(=O)C(=O)CC` the figure was -15.7%; with `CCc1ccc(Br)cc1`, 5.1%.
As for `Cc1cccc2cccnc12`, the activity change, positive = activation was 0.0767%.
With `O=C(/C=C/c1ccccc1)OC/C=C/c1ccccc1`, the activity change, positive = activation was 3.92%.
In the case of `Nc1nc(-c2ccccc2)cs1`, the activity change, positive = activation is 41.7% (active).
For the compound `CC(C)OC(=O)C(O)(CC(=O)O)CC(=O)O`, the activity change, positive = activation was 4.45%.
Same read-out and setting: with `CCCCCCCC` the figure was 4.82%; with `Cc1ccc(C(=O)O)cc1`, -0.305%; with `COc1cc(C)ccc1O`, 5.96%.
Turning to `OC[C@H]1O[C@H](O[C@H]2O[C@H](CO)[C@@H](O)[C@H](O)[C@H]2O)[C@H](O)[C@@H](O)[C@@H]1O`, the activity change, positive = activation was 8.53%.

The next assay in a line: qHTS RealTime-Glo MT Cell Viability Assay in HepG2 cells - 24 hour (AID 1224867). Note: nearly all actives have a fitted effect of over 50% in size. The settings on record: RealTime-Glo luminescence; series mostly up to 76.8 µM; activity change, negative = cytotoxicity: at the top concentration. An outline of the steps: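 HepG2 suspension premixed with RealTime-Glo reagents is plated at 600 cells per well and left 5 h at 37 C/5% CO2. Compounds in DMSO then go in, and bioluminescence reflecting viable cell number is recorded over 40 h.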
In the case of `O=C(O)c1cccc(C(F)(F)F)c1`, the “activity change, negative = cytotoxicity” value was -0.335%.
For the compound `O=C(O)CCN(C1(C(=O)NO)CCCC1)S(=O)(=O)c1ccc(Oc2ccc(F)cc2)cc1`, the “activity change, negative = cytotoxicity” value was 6.7%.
Still for that read-out and setting: with `Cc1nc(-c2ccc(Cl)cc2)oc1COC(C)(C)C(=O)O` the figure was 0.76% [at 35.3 µM]; with `O=C(O)c1cc(=O)c2ccccc2o1`, 0.194% [at 35.3 µM]; with `OCC(F)(F)F`, 0.686%.
For the compound `Cc1cccc(C(=O)O)c1O`, the “activity change, negative = cytotoxicity” value was 1.78% [at 35.3 µM].
For `C=CC(C)(CCC=C(C)C)OC=O` (stereo not given), the “activity change, negative = cytotoxicity” value was -1.55%.
Still for that read-out and setting: for `OC[C@@H](O)[C@@H](O)CO` the value was -0.471%.
Take `CCC(COC(=O)CCS)(COC(=O)CCS)COC(=O)CCS`: the “activity change, negative = cytotoxicity” value was 6.71%.
On to `Cc1cccc(C)c1NC(=O)c1ccc(N)cc1`, for which the “activity change, negative = cytotoxicity” value was 5.58% [at 35.3 µM].
With `Cc1c(N)cccc1C(F)(F)F`, the “activity change, negative = cytotoxicity” value was 0.722% [at 35.3 µM].
Same read-out and setting: with `CCCCCCOC(=O)C(C)CC` (stereo not given) the figure was 1.95%; with `C1CCC(SSC2CCCCC2)CC1`, -0.373%.
On to `CC(C)Cn1cnc2c(N)nc3ccccc3c21`, for which the activity change, negative = cytotoxicity is 0.631% [at 15.8 µM].
For the compound `CC(=O)c1ccc(C(C)=O)cc1`, the “activity change, negative = cytotoxicity” value was 3.64%.
In the case of `CC(C)(c1cc(Br)c(OCC(Br)CBr)c(Br)c1)c1cc(Br)c(OCC(Br)CBr)c(Br)c1` (stereo not given), the “activity change, negative = cytotoxicity” value is -11.7% [at 35.3 µM].
`Clc1sc(Cl)c(Cl)c1Cl`: the “activity change, negative = cytotoxicity” value is 0.539%.
Regarding `Cc1cc(-c2ccc(N=Nc3cc(S(=O)(=O)O)c4ccccc4c3N)c(C)c2)ccc1N=Nc1cc(S(=O)(=O)O)c2ccccc2c1N`, the “activity change, negative = cytotoxicity” value was -8.19%.
Regarding `CCCCCc1ccc(Cl)cc1`, the “activity change, negative = cytotoxicity” value was 2.81%.
Take `Cc1ccc(C)cc1`: the “activity change, negative = cytotoxicity” value is 1%.
On the same count and under the same terms, for `Cc1ccc(-c2ccccc2)cc1` the value was 0.306%.
As for `COc1cc(/C=C/c2ccccc2)oc(=O)c1`, the “activity change, negative = cytotoxicity” value was -3.25%.
For `Cc1ccc(C(C)C)cc2c(C)ccc1-2`, the “activity change, negative = cytotoxicity” value is -0.443% [at 35.3 µM].
The same measure, in the same setting: with `CC(C)(C)C1CCC(=O)CC1` the figure was -2.71%; with `S=c1nccc[nH]1`, -2.17%; with `CCC(=O)C(=O)CC`, -0.905%.
Take `CCc1ccc(Br)cc1`: the “activity change, negative = cytotoxicity” value is -4.28%.
For `Cc1cccc2cccnc12`, the “activity change, negative = cytotoxicity” value is -0.0783%.
With `Cc1c(F)c(N2CCNC(C)C2)cc2c1c(=O)c(C(=O)O)cn2C1CC1` (stereo not given), the “activity change, negative = cytotoxicity” value was 3.49% [at 35.3 µM].
In the case of `O=C(/C=C/c1ccccc1)OC/C=C/c1ccccc1`, the “activity change, negative = cytotoxicity” value was -9.13%.
The same measure, in the same setting: for `Nc1nc(-c2ccccc2)cs1` the value was 3.64%; for `CC(C)OC(=O)C(O)(CC(=O)O)CC(=O)O`, -0.544%; for `CCCCCCCC`, 0.0931%.
`CCOc1ccc2ccccc2c1C(=O)N[C@@H]1C(=O)N2[C@@H]1SC(C)(C)[C@@H]2C(=O)O`: the “activity change, negative = cytotoxicity” value was 7.08% [at 35.3 µM].
On to `Cc1ccc(C(=O)O)cc1`, for which the “activity change, negative = cytotoxicity” value is 0.144%.
Turning to `COc1cc(C)ccc1O`, the “activity change, negative = cytotoxicity” value was 0.405%.
On the same count and under the same terms, for `OC[C@H]1O[C@H](O[C@H]2O[C@H](CO)[C@@H](O)[C@H](O)[C@H]2O)[C@H](O)[C@@H](O)[C@@H]1O` the value was -0.627%; for `Cc1c(C)c2c(c(C)c1OC(=O)c1cccnc1)CC[C@@](C)(CCC[C@H](C)CCC[C@H](C)CCCC(C)C)O2`, 3.27% [at 35.3 µM].
